# In the library only some 7.4% were active in any assay of this set; here they are far more common.
# Rab9 prom act = qHTS Assay for Rab9 Promoter Activators; actives 2.8% (n = 320,000); Potency, µM (highest dose often 9.22 µM), for the others: at the highest dose activation, negative = inhibition, most hits filed as activators; Huh7 Rab9 promoter-luciferase reporter, luminescence, 24 h; AID 485297, 2010; note: % of control where 0% means no effect; nearly all actives have a fitted effect of over 60% in size
#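 Stable Rab9-luc Huh7, 1500 cells/well, 2 h settle; cmpd in DMSO, 24 h, 37 °C/5% CO2; luciferase reagent 10 min RT; luminescence.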
# SMN2 splice up = qHTS Assay for Enhancers of SMN2 Splice Variant Expression; HEK293 SMN2-luciferase splicing reporter, luminescence, 30-36 h; Potency, µM (titrated, usually from 46.1 µM), for the others: at the top dose activity change, positive = activation, hits mostly activators; actives 2.8% (n = 210,000); note: % of control where 0% means no effect; nearly all actives have a fitted effect of over 55% in size
#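 HEK293 cells carry an SMN2 […]–luciferase reporter in which exon 7 inclusion puts luciferase in frame. Cells were plated 10-12 h before compound addition, then incubated 30-36 h at 37C. ONE-Glo luminescence was read; sodium butyrate at 4.5 mM final served as control.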
# NPC1 prom act = qHTS Assay for NPC1 Promoter Activators; Potency, µM (top dose mostly 9.22 µM), without a hit: at the highest dose activation, usual class: activators; actives 2.4% (n = 320,000); AID 485313, 2010; Huh7 NPC1 promoter luciferase reporter, 24 h; note: % of control where 0% means no effect; nearly all actives have a fitted effect of over 60% in size
#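 Luminescence read-out of NPC1 promoter-driven luciferase in stably transfected Huh7 cells; compounds delivered in DMSO and left 24 h at 37C, 5% CO2, qHTS titration format.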
# ELG1 genotoxic = qHTS screen for small molecules that induce genotoxicity in human embryonic kidney (HEK293T) cells expressing luciferase-tagged ELG1; HEK293T ELG1-luciferase reporter, luminescence, 16 h; Potency, µM (series often up to 46 µM), for inactives: top-dose activity change, positive = activation, hits mostly activators; actives 1.3% (n = 330,000); AID 504466, 2011; note: % of control where 0% means no effect; nearly all actives have a fitted effect of over 60% in size
#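 16 hr compound incubation (37 °C, 5% CO2) of HEK293T cells carrying luciferase-tagged ELG1; luciferase then measured by ONE-Glo luminescence after 30 min at RT.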
# FLuc modulator = qHTS profiling assay for firefly luciferase inhibitor/activator using purifed enzyme and Km concentrations of substrates (counterscreen for miR-21 project). Luciferin 4-monooxygenase (Photinus pyralis), P08659. purified FLuc, Km substrates, luminescence inhibition. Potency, µM (top dose mostly 57.5 µM), for inactives: at the top dose activity change, negative = inhibition, most hits filed as inhibitors. actives 6.9% (n = 360,000). AID 588342, 2011;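 note: plate controls were vehicle for no effect and reference inhibitor for full effect; nearly all actives have a fitted effect of over 55% in size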
# Target sequence (P08659 whole entry, looked up): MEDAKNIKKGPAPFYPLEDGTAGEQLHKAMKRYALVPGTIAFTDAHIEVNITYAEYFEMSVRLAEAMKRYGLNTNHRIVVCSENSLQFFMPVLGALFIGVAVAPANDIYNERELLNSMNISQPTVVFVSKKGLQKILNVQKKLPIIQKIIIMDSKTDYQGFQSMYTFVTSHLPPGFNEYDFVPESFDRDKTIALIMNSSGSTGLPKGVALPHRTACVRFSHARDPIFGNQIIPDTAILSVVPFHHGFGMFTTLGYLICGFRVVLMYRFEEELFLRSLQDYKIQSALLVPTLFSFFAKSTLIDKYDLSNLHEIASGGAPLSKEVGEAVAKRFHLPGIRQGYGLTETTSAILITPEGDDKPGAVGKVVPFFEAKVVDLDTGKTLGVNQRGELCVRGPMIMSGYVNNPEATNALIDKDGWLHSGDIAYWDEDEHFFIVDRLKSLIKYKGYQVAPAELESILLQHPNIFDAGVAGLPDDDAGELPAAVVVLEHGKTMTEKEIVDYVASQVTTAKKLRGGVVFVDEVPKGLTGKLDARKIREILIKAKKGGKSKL
#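 Biochemical qHTS of compounds, final roughly 60 µM downward over six points, against 10 nM purified firefly luciferase using Km concentrations of substrates (10 uM D-luciferin, 10 uM ATP) in Tris acetate pH 7.5 buffer; luminescence output.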
# Numbers without * were called inactive; u = inconclusive; x = no result shown; [ ] = remark or other dose. Calls come from the whole dose curve; as a rule, active = well fitted curve in the direction sought with a large enough effect; inconclusive = small, poorly fitted or top-dose-only effect, or another doubt; inactive = no such curve, though single readings can be large; an effect the other way counts as inactive or inconclusive. Potency is the fitted concentration of half-maximal effect.
SMILES,Rab9 prom act,SMN2 splice up,NPC1 prom act,ELG1 genotoxic,FLuc modulator
Cc1ccc(NC(=O)N2CCCCCC2)cc1,u,x,u,u,15µM*
COc1cccc(/C=C2/Oc3ccccc3N(CC(=O)NCC3CCCO3)C2=O)c1 (centres undefined),3%,x,0%,-6%,9.5µM*
Cc1ccc2nc(-c3ccc(Cl)c(NC(=O)COc4cccc(C)c4C)c3)oc2c1,x,u,x,x,4.8µM*
CCc1ccc(-c2csc(NC(=O)COC(=O)CCc3nc4ccccc4s3)n2)cc1,3.2µM*,5.6µM*,2.8µM*,u,u
Cc1ccc(-c2noc(-c3ccccc3NC(=O)c3ccccc3)n2)cc1,x,x,x,x,0%
Cc1cc(CN2CCN(CC(=O)Nc3cc(Cl)ccc3-n3cncn3)CC2)no1,10%,x,-1%,-2%,1%
Cc1cc(N)n2nc(-c3ccccc3)cc2n1,0.5µM*,7.9µM*,u,9.2µM*,1.1µM*
CC(C)N(C(=O)CSc1nnc(NC(=O)c2ccco2)s1)C(C)C,-4%,-5%,-4%,0%,-18%
COc1cc(/C=C/c2nc3ccccc3c(=O)[nH]2)cc(Cl)c1O,0%,x,15%,2%,-7%
Fc1ccccc1N1CCN(c2c3c(nc4nncn24)CCC3)CC1,x,1%,x,x,5%
CCN(C(=O)COC(=O)c1cc([N+](=O)[O-])ccc1N1CCOCC1)C1CCCCC1,-2%,x,-1%,4%,2%
COCCn1c(=S)[nH]c2cc(C(=O)N3CC(C)CC(C)C3)ccc2c1=O (centres undefined),-3%,x,-5%,-8%,2%
Nc1nonc1-c1noc(CCCN2C(=O)c3ccccc3C2=O)n1,u,u,u,u,24µM*
CCOc1ccc(C(=O)COC(=O)c2cc(=O)[nH]c3ccccc23)cc1,2%,x,-1%,1%,1.3µM*
C/C(=N\NC(=O)c1nn(C)cc1Br)c1cccc(NC(=O)C(C)(C)C)c1,-8%,-7%,-4%,4%,u
NC(=O)c1ccccc1NC(=O)/C=C/c1c(Cl)cccc1Cl,3.2µM*,46%,u,12%,19µM*
Cc1ccc(N2CCn3c2nc2c3c(=O)n(CCCc3ccccc3)c(=O)n2C)cc1C,x,x,x,x,5%
COc1ccc(-c2csc(NC3CCCCC3)n2)c(OC)c1,23%,x,20%,u,24µM*
O=S1(=O)CCOCCCN1Cc1ccccc1,0%,x,-1%,2%,9%
CS(=O)(=O)N1CCN(c2ccc(NC(=O)C(c3ccccc3)c3ccccc3)cc2)CC1,-12%,-46%,2%,1%,3%
COc1cc(OC)cc(C(=O)N=c2sc3ccccc3n2C)c1,2.5µM*,10µM*,u,u,u
O=Cc1cn(-c2ccccc2)nc1-c1ccc2c(c1)OCCO2,17%,13µM*,11%,10%,4.8µM*
O=c1c(Cl)c(Cl)cnn1Cc1nnc(-c2ccc(Cl)cc2)o1,-40%,-46%,-43%,-18%,u
COc1ccc(-c2noc(N3CCC(C(=O)NCCCN4CCCCC4)CC3)n2)cc1,-1%,x,0%,2%,-20%
Cc1c(C(=O)N2CCCc3ccccc32)oc2ccc(S(=O)(=O)N3CCOCC3)cc12,-1%,-28%,-4%,-1%,-9%
SMILES,Rab9 prom act,SMN2 splice up,NPC1 prom act,ELG1 genotoxic,FLuc modulator
CC(C)(CNC(=O)c1ccc(Br)o1)CNC(=O)c1ccc(Br)o1,-5%,x,-1%,-5%,0%
COC(=O)c1ccccc1NC(=O)c1noc2c1CCCC2,5%,11%,7%,8%,17µM*
Cc1oc(-c2ccc(Cl)cc2)cc1C(=O)O,u,x,u,12%,11µM*
Cc1cc2sc(C(=O)O)c(C)c2s1,-3%,-17%,-2%,0%,-3%
CCOC(=O)c1c(-c2ccccc2)oc2ccc(OCc3ccc(C)cc3)cc12,x,-4%,x,x,-3%
O=C(C1CCCN1S(=O)(=O)c1ccc(Cl)cc1)N1CCCCC1 (centres undefined),0%,x,0%,2%,1%
COc1ccc(C)cc1NC(=O)C1CCCCN1S(=O)(=O)c1ccccc1 (centres undefined),x,x,x,-3%,x
Cn1cc(S(=O)(=O)N2CCCC2)cc1C(=O)Nc1ccc(C(F)(F)F)cc1,x,x,x,x,-6%
CNc1ncc(C(=O)c2ccc(Cl)c(Cl)c2)s1,u,24%,3.5µM*,u,u
COc1ccc(NC(=S)Nc2cnc3ccccc3c2)c(OC)c1,-4%,0%,1%,0%,6µM*
COc1cccc(C(=O)Nc2nnc(SCC(=O)NC3CC3)s2)c1,u,x,u,u,5.4µM*
O=C(O)c1ccc(Nc2nc(-c3cccnc3)cs2)cc1O,4%,x,4%,3%,12µM*
CC(C)(C)c1ccc(C(=O)NCC(=O)OCC(=O)Nc2nc(-c3ccc(F)cc3)cs2)cc1,18%,17%,16%,8%,13µM*
O=c1[nH]nc(SCc2nc3ccccc3s2)n1C1CC1,u,u,10%,21µM*,24µM*
COc1ccc(NC(=O)CSc2ccccn2)cc1,u,u,21%,16%,u
Cc1ccc(/C(N)=N/OC(=O)/C=C/c2ccccc2)cc1,12%,-6%,0%,13%,24µM*
COC(=O)C1C(=O)c2c([nH]c(C(=O)OCCOC(C)C)c2C)CC1C (centres undefined),u,1%,27%,u,13µM*
Nc1cc(N)nc(SCCc2ccccc2)n1,16%,x,22%,u,u
Cc1nc(Cl)sc1C(=O)Nc1ccc(C(F)(F)F)cc1,1%,x,2%,0%,-19%
CC(C)Oc1ccc(C(=O)NC2=NCCS2)cc1,0.45µM*,2.5µM*,0.71µM*,u,6µM*
Cc1nn(-c2cccc([N+](=O)[O-])c2)c(N)c1-c1ccccc1,2.5µM*,13µM*,u,17%,15µM*
COc1ccc(C(=O)Oc2ccc3c(c2)OCO3)cc1OC,3%,4%,3%,11%,24µM*
